# From PMC7862700, “An all-to-all approach to the identification of sequence-specific readers for epigenetic DNA modifications on cytosine”
# Assays:
# Test in all cases: DAPPL (digital affinity profiling via proximity ligation, sequencing); 10 mM Tris-HCl pH 7.5, 50 mM NaCl, 1 mM DTT, 4% glycerol, room temperature, 30 min; GST-TFs on glutathione beads, 16-mer random dsDNA library, 0.1% formaldehyde crosslink after washing; high values mean tight binding
# [1] = target: T1, FEV (Homo sapiens, UniProt Q99581 1-238); details: protein: recombinant; tags: N-terminal GST; dsDNA, one strand shown
# T1 sequence: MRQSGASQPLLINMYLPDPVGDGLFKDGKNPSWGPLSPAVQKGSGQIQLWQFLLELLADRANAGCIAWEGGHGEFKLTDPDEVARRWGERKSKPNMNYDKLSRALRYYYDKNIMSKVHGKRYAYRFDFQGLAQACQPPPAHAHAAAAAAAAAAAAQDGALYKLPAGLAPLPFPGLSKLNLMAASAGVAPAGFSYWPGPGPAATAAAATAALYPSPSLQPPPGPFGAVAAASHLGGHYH
# Procedure, shortened: (§1)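 Binding signal is each hexamer's read frequency for a factor divided by its frequency in the tag-only sample. The factors were GST-fused human transcription factors from yeast, captured on glutathione beads, DNA-barcoded and pooled with that sample. Pools were incubated with 200 nmole of a random double-stranded 16-mer DNA library in Tris/NaCl/DTT/glycerol buffer at room temperature for 30 min, then washed, crosslinked with 0.1% formaldehyde, proximity-ligated with BsaI/T4 ligase (1 h, 37 °C), PCR-amplified and sequenced on an Illumina NextSeq500.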
# [2] = target: ETV5 (Homo sapiens, UniProt P41161 1-510); details: protein: recombinant; tags: N-terminal GST; dsDNA, one strand shown
# Procedure, shortened: as §1
# [3] = target: HSF1 (Homo sapiens, UniProt Q00613 1-529); details: protein: recombinant; tags: N-terminal GST; chain copies: 3; dsDNA, one strand shown
# Procedure, shortened: as §1
# [4] = target: T2, SPIC (Homo sapiens, UniProt Q8N5J4 1-248); details: protein: recombinant; tags: N-terminal GST; dsDNA, one strand shown
# T2 sequence: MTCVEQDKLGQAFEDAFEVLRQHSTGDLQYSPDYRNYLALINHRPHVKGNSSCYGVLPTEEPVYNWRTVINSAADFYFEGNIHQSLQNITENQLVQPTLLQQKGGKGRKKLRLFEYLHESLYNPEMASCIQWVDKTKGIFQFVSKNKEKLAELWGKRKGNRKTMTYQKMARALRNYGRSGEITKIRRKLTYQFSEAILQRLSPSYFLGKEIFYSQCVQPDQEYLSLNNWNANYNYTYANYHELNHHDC
# Procedure, shortened: as §1
# [5] = target: ELF4 (Homo sapiens, UniProt Q99607 1-663); details: protein: recombinant; tags: N-terminal GST; dsDNA, one strand shown
# Procedure, shortened: as §1
# [6] = target: T3, ELK4 (Homo sapiens, UniProt P28324-2 1-405); details: protein: recombinant; tags: N-terminal GST; dsDNA, one strand shown
# T3 sequence: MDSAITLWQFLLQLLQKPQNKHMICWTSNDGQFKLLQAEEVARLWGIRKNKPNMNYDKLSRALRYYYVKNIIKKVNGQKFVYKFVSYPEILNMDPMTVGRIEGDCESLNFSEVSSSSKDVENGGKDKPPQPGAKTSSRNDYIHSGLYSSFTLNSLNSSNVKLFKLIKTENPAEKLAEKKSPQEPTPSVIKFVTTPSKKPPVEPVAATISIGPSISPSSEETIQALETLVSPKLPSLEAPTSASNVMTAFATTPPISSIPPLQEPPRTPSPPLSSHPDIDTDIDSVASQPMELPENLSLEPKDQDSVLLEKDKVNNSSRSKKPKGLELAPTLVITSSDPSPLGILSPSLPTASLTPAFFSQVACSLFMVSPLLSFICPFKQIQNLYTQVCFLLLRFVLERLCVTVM
# Procedure, shortened: as §1
# [7] = target: T4, ETV2 (Homo sapiens, UniProt O00321 1-342); details: protein: recombinant; tags: N-terminal GST; dsDNA, one strand shown
# T4 sequence: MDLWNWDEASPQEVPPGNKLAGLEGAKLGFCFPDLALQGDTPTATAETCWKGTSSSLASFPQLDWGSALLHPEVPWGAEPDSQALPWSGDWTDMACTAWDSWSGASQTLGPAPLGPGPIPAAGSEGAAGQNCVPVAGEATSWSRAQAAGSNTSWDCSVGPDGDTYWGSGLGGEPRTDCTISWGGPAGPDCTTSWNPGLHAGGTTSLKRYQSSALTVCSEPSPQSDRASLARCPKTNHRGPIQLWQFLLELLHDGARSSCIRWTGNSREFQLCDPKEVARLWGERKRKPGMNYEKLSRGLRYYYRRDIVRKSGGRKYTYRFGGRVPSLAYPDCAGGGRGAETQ
# Procedure, shortened: as §1
# [8] = target: T5, ELF3 (Homo sapiens, UniProt P78545 1-371); details: protein: recombinant; tags: N-terminal GST; dsDNA, one strand shown
# T5 sequence: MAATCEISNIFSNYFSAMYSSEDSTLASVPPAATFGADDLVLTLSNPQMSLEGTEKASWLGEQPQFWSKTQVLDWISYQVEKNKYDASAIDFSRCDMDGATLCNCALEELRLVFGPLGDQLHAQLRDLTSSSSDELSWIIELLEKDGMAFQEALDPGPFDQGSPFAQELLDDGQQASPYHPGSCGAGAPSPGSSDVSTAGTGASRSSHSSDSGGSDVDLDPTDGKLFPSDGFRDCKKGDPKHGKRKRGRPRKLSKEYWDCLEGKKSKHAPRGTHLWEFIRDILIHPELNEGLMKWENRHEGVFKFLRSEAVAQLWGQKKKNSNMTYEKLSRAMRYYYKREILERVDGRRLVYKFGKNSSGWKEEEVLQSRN
# Procedure, shortened: as §1
# [9] = target: CRX (Homo sapiens, UniProt O43186 1-299); details: protein: recombinant; tags: N-terminal GST; dsDNA, one strand shown
# Procedure, shortened: as §1
# [10] = target: ETV1 (Homo sapiens, UniProt P50549 1-477); details: protein: recombinant; tags: N-terminal GST; dsDNA, one strand shown
# Procedure, shortened: as §1
# [11] = target: T6, ERF (Homo sapiens, UniProt P50548 1-548); details: protein: recombinant; tags: N-terminal GST; dsDNA, one strand shown
# T6 sequence: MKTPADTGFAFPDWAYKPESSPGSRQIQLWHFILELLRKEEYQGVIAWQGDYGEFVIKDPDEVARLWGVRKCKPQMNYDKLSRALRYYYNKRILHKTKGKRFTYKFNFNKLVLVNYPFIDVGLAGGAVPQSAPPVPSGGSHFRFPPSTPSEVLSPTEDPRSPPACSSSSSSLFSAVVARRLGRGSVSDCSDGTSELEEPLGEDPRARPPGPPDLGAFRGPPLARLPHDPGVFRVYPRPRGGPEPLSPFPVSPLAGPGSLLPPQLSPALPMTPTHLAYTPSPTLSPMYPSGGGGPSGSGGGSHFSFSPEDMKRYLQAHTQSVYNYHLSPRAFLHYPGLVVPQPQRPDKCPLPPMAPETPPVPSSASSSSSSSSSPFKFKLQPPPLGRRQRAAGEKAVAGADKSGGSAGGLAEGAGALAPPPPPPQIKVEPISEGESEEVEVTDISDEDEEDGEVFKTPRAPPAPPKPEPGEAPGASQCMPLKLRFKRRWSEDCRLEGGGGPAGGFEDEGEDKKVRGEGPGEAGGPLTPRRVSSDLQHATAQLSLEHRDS
# Procedure, shortened: as §1
# [12] = target: T7, ETV3L (Homo sapiens, UniProt Q6ZN32 1-361); details: protein: recombinant; tags: N-terminal GST; dsDNA, one strand shown
# T7 sequence: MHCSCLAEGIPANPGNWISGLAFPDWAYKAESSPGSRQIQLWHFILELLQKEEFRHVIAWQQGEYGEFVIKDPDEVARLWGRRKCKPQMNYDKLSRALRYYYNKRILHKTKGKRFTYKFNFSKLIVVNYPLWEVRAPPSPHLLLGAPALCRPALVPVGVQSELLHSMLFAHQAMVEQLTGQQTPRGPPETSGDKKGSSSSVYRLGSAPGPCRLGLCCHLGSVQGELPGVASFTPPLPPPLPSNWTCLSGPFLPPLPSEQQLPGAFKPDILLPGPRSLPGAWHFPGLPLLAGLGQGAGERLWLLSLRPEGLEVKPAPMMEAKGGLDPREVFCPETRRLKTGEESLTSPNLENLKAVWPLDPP
# Procedure, shortened: as §1
# [13] = target: T8, ETS2 (Homo sapiens, UniProt P15036 1-469); details: protein: recombinant; tags: N-terminal GST; dsDNA, one strand shown
# T8 sequence: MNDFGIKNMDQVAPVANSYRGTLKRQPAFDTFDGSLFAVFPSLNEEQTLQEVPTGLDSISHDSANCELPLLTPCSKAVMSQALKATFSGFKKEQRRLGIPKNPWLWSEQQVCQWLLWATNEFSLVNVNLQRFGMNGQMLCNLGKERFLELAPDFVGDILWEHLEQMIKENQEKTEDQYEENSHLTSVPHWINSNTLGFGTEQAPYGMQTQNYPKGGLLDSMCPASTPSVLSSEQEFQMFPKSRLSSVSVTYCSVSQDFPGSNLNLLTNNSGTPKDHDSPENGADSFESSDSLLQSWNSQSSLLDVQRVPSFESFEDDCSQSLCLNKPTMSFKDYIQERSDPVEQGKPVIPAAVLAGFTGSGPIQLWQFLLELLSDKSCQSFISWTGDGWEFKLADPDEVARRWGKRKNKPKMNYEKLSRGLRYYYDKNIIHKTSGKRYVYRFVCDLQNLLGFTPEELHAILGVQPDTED
# Procedure, shortened: as §1
# [14] = target: T9, SPDEF (Homo sapiens, UniProt O95238 1-335); details: protein: recombinant; tags: N-terminal GST; dsDNA, one strand shown
# T9 sequence: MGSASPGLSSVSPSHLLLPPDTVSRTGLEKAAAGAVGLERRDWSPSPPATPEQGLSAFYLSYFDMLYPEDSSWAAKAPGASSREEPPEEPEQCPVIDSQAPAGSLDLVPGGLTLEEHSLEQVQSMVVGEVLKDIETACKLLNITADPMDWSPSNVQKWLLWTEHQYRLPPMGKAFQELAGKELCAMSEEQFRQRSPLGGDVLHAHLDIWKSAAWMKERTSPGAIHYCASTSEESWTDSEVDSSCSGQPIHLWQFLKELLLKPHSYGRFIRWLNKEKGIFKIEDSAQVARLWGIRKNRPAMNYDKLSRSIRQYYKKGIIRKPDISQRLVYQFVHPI
# Procedure, shortened: as §1
# [15] = target: T10, ETV7 (Homo sapiens, UniProt Q9Y603 1-341); details: protein: recombinant; tags: N-terminal GST; dsDNA, one strand shown
# T10 sequence: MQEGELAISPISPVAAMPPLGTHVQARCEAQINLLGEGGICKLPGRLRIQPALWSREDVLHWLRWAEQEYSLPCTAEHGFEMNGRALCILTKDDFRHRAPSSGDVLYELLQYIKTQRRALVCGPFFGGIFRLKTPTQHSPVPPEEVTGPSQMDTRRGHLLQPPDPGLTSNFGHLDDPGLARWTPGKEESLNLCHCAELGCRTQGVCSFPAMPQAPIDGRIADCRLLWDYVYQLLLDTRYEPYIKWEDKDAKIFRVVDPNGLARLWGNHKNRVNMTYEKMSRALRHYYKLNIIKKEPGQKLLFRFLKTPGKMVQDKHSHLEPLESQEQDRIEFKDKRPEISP
# Procedure, shortened: as §1
# [16] = target: T11, ELF5 (Homo sapiens, UniProt Q9UKW6-2 1-255); details: protein: recombinant; tags: N-terminal GST; dsDNA, one strand shown
# T11 sequence: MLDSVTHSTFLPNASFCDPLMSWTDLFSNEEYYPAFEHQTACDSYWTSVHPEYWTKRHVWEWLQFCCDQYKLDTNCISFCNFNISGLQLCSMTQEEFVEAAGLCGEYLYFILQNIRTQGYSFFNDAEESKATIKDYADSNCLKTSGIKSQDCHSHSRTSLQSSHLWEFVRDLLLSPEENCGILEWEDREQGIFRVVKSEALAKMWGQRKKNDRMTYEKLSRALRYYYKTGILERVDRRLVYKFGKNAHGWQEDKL
# Procedure, shortened: as §1
# [17] = target: T12, ETV3 (Homo sapiens, UniProt P41162-2 1-143); details: protein: recombinant; tags: N-terminal GST; dsDNA, one strand shown
# T12 sequence: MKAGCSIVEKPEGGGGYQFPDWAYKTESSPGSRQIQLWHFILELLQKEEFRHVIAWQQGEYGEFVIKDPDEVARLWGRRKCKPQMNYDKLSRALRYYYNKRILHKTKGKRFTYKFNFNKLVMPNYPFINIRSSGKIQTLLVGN
# Procedure, shortened: as §1
# [18] = target: ETV6 (Homo sapiens, UniProt P41212 1-452); details: protein: recombinant; tags: N-terminal GST; dsDNA, one strand shown
# Procedure, shortened: as §1
# Sequence of ETV5 (P41161 whole entry): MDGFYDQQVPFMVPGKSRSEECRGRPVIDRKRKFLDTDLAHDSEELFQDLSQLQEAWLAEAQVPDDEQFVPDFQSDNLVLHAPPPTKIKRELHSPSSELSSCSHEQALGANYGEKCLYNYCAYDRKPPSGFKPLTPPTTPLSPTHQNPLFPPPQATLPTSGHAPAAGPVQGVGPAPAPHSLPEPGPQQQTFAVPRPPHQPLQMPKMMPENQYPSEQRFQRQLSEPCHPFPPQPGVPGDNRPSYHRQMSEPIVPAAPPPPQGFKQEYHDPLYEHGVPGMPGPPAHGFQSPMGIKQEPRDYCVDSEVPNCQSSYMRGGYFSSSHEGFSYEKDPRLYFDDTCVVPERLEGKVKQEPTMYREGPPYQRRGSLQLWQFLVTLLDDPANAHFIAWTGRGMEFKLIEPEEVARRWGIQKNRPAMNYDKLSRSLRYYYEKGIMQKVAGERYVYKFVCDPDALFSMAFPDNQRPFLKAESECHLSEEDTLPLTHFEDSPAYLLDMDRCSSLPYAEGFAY
# Sequence of ETV1 (P50549 whole entry): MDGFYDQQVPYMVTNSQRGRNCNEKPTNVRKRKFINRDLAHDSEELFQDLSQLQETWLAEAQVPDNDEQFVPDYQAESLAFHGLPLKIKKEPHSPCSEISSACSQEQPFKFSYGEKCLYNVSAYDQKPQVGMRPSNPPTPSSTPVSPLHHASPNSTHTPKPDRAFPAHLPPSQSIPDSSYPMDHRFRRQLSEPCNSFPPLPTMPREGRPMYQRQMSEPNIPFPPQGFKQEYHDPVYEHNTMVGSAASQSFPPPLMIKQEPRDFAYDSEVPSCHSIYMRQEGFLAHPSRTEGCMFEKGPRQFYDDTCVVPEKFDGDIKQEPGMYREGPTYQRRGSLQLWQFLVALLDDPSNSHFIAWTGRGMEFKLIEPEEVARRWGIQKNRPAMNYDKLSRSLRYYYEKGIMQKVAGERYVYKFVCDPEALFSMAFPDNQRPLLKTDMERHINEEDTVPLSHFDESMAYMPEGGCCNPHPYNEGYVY
# Sequence of ELF4 (Q99607 whole entry): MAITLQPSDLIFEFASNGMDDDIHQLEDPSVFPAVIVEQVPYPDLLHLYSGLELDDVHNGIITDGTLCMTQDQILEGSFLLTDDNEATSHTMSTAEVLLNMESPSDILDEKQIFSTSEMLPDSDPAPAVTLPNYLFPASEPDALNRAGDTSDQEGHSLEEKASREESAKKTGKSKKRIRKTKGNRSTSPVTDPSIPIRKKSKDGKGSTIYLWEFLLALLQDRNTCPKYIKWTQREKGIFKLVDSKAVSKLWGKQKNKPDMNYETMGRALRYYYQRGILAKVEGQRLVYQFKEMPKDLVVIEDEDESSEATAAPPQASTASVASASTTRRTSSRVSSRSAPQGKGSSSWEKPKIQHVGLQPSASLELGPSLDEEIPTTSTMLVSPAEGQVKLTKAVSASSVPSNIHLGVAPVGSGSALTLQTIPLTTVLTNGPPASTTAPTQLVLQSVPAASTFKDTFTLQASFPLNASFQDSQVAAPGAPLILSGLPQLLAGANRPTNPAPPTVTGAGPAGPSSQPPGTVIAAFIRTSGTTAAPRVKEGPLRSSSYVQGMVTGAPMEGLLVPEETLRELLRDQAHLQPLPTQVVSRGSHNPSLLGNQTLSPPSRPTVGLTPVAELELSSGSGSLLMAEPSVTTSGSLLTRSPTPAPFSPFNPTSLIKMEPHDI
# Sequence of CRX (O43186 whole entry): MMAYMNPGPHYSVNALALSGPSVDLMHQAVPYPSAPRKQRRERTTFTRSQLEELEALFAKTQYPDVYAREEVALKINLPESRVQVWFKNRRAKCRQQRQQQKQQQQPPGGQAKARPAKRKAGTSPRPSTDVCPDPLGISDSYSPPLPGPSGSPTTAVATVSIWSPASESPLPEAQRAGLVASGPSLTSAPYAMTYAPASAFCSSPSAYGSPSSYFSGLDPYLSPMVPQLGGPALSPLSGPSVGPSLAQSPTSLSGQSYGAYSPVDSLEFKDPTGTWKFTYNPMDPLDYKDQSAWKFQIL
# Sequence of ETV6 (P41212 whole entry): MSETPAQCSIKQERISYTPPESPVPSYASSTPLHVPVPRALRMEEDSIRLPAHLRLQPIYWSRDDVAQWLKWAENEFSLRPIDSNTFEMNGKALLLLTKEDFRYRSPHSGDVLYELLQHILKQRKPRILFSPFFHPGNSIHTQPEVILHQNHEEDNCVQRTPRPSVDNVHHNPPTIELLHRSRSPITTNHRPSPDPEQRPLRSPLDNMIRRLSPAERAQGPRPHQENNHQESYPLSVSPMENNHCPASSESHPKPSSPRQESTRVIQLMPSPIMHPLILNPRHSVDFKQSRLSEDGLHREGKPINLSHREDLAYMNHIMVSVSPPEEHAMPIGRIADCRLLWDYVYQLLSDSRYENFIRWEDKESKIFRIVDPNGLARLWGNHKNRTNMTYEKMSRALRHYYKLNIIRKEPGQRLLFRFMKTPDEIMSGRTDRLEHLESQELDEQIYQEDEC
# Sequence of HSF1 (Q00613 whole entry): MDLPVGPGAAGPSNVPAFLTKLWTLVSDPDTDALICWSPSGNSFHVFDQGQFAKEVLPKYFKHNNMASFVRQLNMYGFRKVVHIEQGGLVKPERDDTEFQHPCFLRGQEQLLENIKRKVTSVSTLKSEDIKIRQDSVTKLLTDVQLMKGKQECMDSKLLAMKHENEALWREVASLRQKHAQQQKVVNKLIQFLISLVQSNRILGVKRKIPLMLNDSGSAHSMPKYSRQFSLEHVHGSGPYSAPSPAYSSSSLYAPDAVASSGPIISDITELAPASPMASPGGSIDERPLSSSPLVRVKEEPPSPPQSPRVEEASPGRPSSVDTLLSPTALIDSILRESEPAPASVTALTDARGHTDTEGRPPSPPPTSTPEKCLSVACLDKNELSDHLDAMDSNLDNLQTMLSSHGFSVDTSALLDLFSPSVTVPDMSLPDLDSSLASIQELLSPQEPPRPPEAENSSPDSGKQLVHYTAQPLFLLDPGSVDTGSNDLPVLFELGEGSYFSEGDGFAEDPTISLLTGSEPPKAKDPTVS
sequence,measurement,setting,value
CTCTCA,binding signal,[1],"1.44 fold enrichment (6-mer frequency, TF over GST control)"
same,binding signal,[2],"1.35 fold enrichment (6-mer frequency, TF over GST control)"
same,binding signal,[3],"1.2 fold enrichment (6-mer frequency, TF over GST control)"
same,binding signal,[4],"1.21 fold enrichment (6-mer frequency, TF over GST control)"
same,binding signal,[5],"1.42 fold enrichment (6-mer frequency, TF over GST control)"
same,binding signal,[6],"1.45 fold enrichment (6-mer frequency, TF over GST control)"
same,binding signal,[7],"1.33 fold enrichment (6-mer frequency, TF over GST control)"
same,binding signal,[8],"1.47 fold enrichment (6-mer frequency, TF over GST control)"
same,binding signal,[9],"1.24 fold enrichment (6-mer frequency, TF over GST control)"
same,binding signal,[10],"1.51 fold enrichment (6-mer frequency, TF over GST control)"
same,binding signal,[11],"1.5 fold enrichment (6-mer frequency, TF over GST control)"
same,binding signal,[12],"1.39 fold enrichment (6-mer frequency, TF over GST control)"
same,binding signal,[13],"1.42 fold enrichment (6-mer frequency, TF over GST control)"
same,binding signal,[14],"1.32 fold enrichment (6-mer frequency, TF over GST control)"
same,binding signal,[15],"1.11 fold enrichment (6-mer frequency, TF over GST control)"
same,binding signal,[16],"1.28 fold enrichment (6-mer frequency, TF over GST control)"
same,binding signal,[17],"1.43 fold enrichment (6-mer frequency, TF over GST control)"
same,binding signal,[18],"1.36 fold enrichment (6-mer frequency, TF over GST control)"
